The experiment in a line: cAMP Responsive Elements (CRE) small molecule antagonists, cell-based qHTS assay: qHTS cell viability counter screen (AID 2060913). Note: nearly all actives have a fitted effect of over 40% in size. As to conditions: CRE-bla HEK293T viability, CellTiter-Glo luminescence, 5 h; series mostly up to 92.4 µM. The gist of the method:
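Cytotoxicity counter screen multiplexed with the CRE-bla antagonist read: HEK293T cells in DMEM with dialyzed FBS and 25 mM HEPES were treated 3 hrs under 0.25 uM final NKH477, then viability measured by CellTiter-Glo luminescence.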
(In qHTS, concentration-response curves come from the screen itself.)

Results filed as inconclusive are left out. Entries that show only a call come without a potency. Values without a mark were called inactive. Calls of active or inactive are those of the source. Calls come from the whole dose curve; as a rule, active = well fitted cell-killing curve with a large enough effect in the repeat runs; inconclusive = weak or mixed curves, or effect the other way; inactive = flat fitted curve, though single readings scatter.
Potency is the fitted concentration of half-maximal effect.

As for `CC(C)C[C@H](NC(=O)[C@H](CCc1ccccc1)NC(=O)CN1CCOCC1)C(=O)N[C@@H](Cc1ccccc1)C(=O)N[C@@H](CC(C)C)C(=O)[C@@]1(C)CO1`, the Potency entry was “inactive”.
In the case of `O=Cc1ccc([N+](=O)[O-])cc1`, the Potency result was “inactive”.
On to `Oc1cccc(Nc2ccccc2)c1`, for which the Potency result was “inactive”.
`O=C(CCC1CCN(Cc2ccccc2)CC1)c1ccc2c(c1)NCCCC2`: the Potency entry is “inactive”.
Take `OCC(CO)(CO)COCC(CO)(CO)CO`: the Potency result was “inactive”.
The same measure, in the same setting: the result for `CC(C)(C)C(=O)NCCCC(=O)O` reads “inactive”.
For `COP(=O)(OC)OC(c1ccc(Cl)cc1)P(=O)(OC)OC` (stereo not drawn), the Potency entry was “inactive”.
The same measure, in the same setting: the result for `CC(=O)OC(C)C[N+](C)(C)C` (stereo not drawn) reads “inactive”; that for `CC(C)CCOC(=O)c1ccc(N(C)C)cc1`, “inactive”.
Regarding `CCN(CC)CCOc1ccc(C(O)(Cc2ccc(Cl)cc2)c2ccc(C)cc2)cc1` (stereo not drawn), the Potency is 26.6 µM (active).
In the case of `Oc1c(Cl)cc(Cl)c(Cl)c1Cl`, the Potency entry is “inactive”.
`CCCC(=O)O[C@]1(C(=O)CCl)[C@@H](C)C[C@H]2[C@@H]3CCC4=CC(=O)C=C[C@]4(C)[C@@]3(F)C(=O)C[C@@]21C`: the Potency entry is “inactive”.
With `CC(=O)OCC(=O)[C@@]1(O)[C@H](C)C[C@H]2[C@@H]3CCC4=CC(=O)C=C[C@]4(C)[C@@]3(F)[C@@H](O)C[C@@]21C`, the Potency entry is “inactive”.
As to `Cc1ccccc1N1C(=O)c2cc(S(N)(=O)=O)c(Cl)cc2NC1C` (stereo not drawn), the Potency result is “inactive”.
For the compound `CCCCCCCCCCCCCCCC(=O)OC(C)C`, the Potency result is “inactive”.
Take `COc1ccc(OC)c(Cl)c1`: the Potency result is “inactive”.
Consider `CC(C)(C)OC(=O)c1ccccc1C(=O)O`, for which the Potency result is “inactive”.
Turning to `CC1CC(OC(=O)c2ccccc2O)CC(C)(C)C1` (stereo not drawn), the Potency entry is “inactive”.
For `O=C(O)c1cccnc1C(=O)O`, the Potency result is “inactive”.
As to `CCN(CC)c1ccc(C(=C2C=CC(=[N+](CC)CC)C=C2)c2ccc(S(=O)(=O)O)cc2S(=O)(=O)[O-])cc1`, the Potency was 27.3 µM (active).
The same measure, in the same setting: the result for `COC(=O)CCCCCCCC(=O)OC` reads “inactive”; that for `CCOC(=O)C1=C(C)NC(C)=C(C(=O)OC)C1c1cccc(Cl)c1Cl` (stereo not drawn), “inactive”; that for `CCn1cc(C(=O)O)c(=O)c2cc(F)c(N3CCNCC3)nc21`, “inactive”.
Take `CN(C/C=C/C#CC(C)(C)C)Cc1cccc2ccccc12`: the Potency entry is “inactive”.
Still for that read-out and setting: the entry for `CNCCCC12CCC(c3ccccc31)c1ccccc12` is “inactive”; for `NS(=O)(=O)c1cc2c(cc1Cl)NC(CC1CCCC1)NS2(=O)=O` (stereo not drawn) it is “inactive”; for `NC(=O)NC1N=C([O][Al])NC1=O` (stereo not drawn) it is “inactive”.
As to `CN1CCN(C2=Nc3cc(F)ccc3Cc3ccccc32)CC1`, the Potency result is “inactive”.
For the compound `CCCCCCOC(=O)CC`, the Potency entry is “inactive”.
With `Cc1oc(=O)oc1CN1CCN(c2cc3c(cc2F)c(=O)c(C(=O)O)c2n3C(C)S2)CC1` (stereo not drawn), the Potency result was “inactive”.
Consider `CC(C)C[C@H](NC(=O)[C@H](Cc1ccccc1)NC(=O)c1cnccn1)B(O)O`, for which the Potency entry is “inactive”.
In the case of `OCC(O)CN1CCN(c2ccccc2)CC1` (stereo not drawn), the Potency result is “inactive”.
With `N[C@@H](Cc1ccc(O)cc1)C(=O)O`, the viability change, negative = cytotoxic was -0.963% [at 8.39 µM].
Take `CC(C(=O)O)c1cccc(Oc2ccccc2)c1` (stereo not drawn): the Potency result was “inactive”.
Same read-out and setting: the result for `COP(=O)(O)OP(=O)(O)OC` reads “inactive”.
Same read-out and setting: the result for `CC1=C(C(=O)OC(C)C)C(c2cccc([N+](=O)[O-])c2)C(C(=O)OC2CN(C(c3ccccc3)c3ccccc3)C2)=C(N)N1` (stereo not drawn) reads “inactive”.
As for `COc1cc(C(=O)N2CCOCC2)cc(OC)c1OC`, the Potency entry was “inactive”.
For the compound `COCCOCCOC`, the Potency result was “inactive”.
Take `C[C@@H]1CCC[C@H](C)N1CCCC(O)(c1ccccc1)c1ccccn1` (stereo partly drawn): the Potency result is “inactive”.
On the same count and under the same terms, the entry for `O=C1OC2(c3ccccc31)c1ccc(O)c(Br)c1Oc1c2ccc(O)c1Br` is “inactive”; for `CC1CCC(C(C)(C)O)CC1` (stereo not drawn) it is “inactive”; for `CC(C)[N+](C)(C)CC(O)COc1cccc2ccccc12` (stereo not drawn) it is “inactive”.
In the case of `Nc1cc([N+](=O)[O-])ccc1O`, the Potency entry is “inactive”.
For `COC(=O)Cc1cccc2ccccc12`, the Potency result is “inactive”.
With `NC(=O)COCCN1CCN(C(c2ccccc2)c2ccc(Cl)cc2)CC1` (stereo not drawn), the Potency result was “inactive”.
On the same count and under the same terms, the entry for `CNC(=O)[C@H]1O[C@@H](n2cnc3c(NCc4cc(Cl)ccc4OCc4cc(C)no4)ncnc32)[C@H](O)[C@@H]1N` is “inactive”; for `c1cc(CCCc2ccncc2)ccn1` it is “inactive”.
With `CCOC(=O)[C@H](CCc1ccccc1)N[C@@H](C)C(=O)N1Cc2cc(OC)c(OC)cc2C[C@H]1C(=O)O`, the Potency entry is “inactive”.
On to `CCCOc1ccc2c(c1)CC[C@@H]1[C@@H]2CC[C@]2(C)C(OC)CC[C@@H]12` (stereo partly drawn), for which the Potency entry was “inactive”.
On to `c1ccc(CSCc2ccccc2)cc1`, for which the Potency entry is “inactive”.
In the case of `Cc1c(Nc2ncccc2C(=O)O)cccc1C(F)(F)F`, the Potency result is “inactive”.
For the compound `CCc1ccc(C(=O)C(C)CN2CCCCC2)cc1` (stereo not drawn), the Potency entry was “inactive”.
For `Cc1ccccc1C(OCCN(C)C)c1ccccc1` (stereo not drawn), the Potency entry was “inactive”.

(Values after PubChem BioAssay (Tox21).)
